Screens (PubChem BioAssay)
ERAP1 HTS inh = ERAP1 (human) enzyme inhibition | recombinant ERAP1, Leu-AMC fluorescence, 60 min | Q9NZ08 | inhibition, % at 10.7 µM | actives 0.15% (n = 340,000);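 active = mean replicate inhibition of at least 30%, or all replicates individually reaching that 30% level; inactive = mean below 30% and not every replicate reaching it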;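 also: 0% = neutral control wells and 100% = L-leucinethiol positive control wells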
CASP6 VEID inh = inhibitors of human caspase-6; P55212; AID 686996; purified caspase-6, Z-VEID-R110 cleavage fluorescence; actives 0.53% (n = 350,000); inhibition, % at 12.5 µM;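 active = mean inhibition across replicates at least about 35%, with every replicate also reaching that limit, limit read from the data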;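 also: 0% = median of neutral control wells and 100% = no fluorescence left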
Target sequence (P55212 24-179 limits assumed): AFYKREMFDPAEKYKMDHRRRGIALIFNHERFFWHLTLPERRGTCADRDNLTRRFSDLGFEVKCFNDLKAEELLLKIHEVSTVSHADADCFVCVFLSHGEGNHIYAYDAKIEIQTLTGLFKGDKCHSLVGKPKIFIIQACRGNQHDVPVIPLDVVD
Target sequence (P55212 194-293 limits assumed): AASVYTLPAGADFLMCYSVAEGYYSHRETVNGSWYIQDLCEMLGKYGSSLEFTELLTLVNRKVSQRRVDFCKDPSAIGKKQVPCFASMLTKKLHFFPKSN
SIRT5 block = sirtuin-5 (human) deacylase inhibition | AID 652115 | actives 1.1% (n = 330,000) | Q9NXA8 | inhibition, % at 15 µM | Purified SirT5, succinyl-peptide AMC, trypsin-coupled fluorescence; in the data active = inhibition above about 15%
FGF22 binding = FGF22 (human) thermal shift binding. recombinant FGF22 thermal shift, SYPRO orange fluorescence; percent of sucrose octasulfate shift, DMSO zero. activity (Tm shift, normalised), % at 9.99 µM. actives 1.5% (n = 340,000);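 active = mean Tm shift, scaled 0 neutral to 100 positive control, at about 1.3% or above, every replicate too, limit read from the data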
Target sequence (Q9HCT0 whole entry, looked up): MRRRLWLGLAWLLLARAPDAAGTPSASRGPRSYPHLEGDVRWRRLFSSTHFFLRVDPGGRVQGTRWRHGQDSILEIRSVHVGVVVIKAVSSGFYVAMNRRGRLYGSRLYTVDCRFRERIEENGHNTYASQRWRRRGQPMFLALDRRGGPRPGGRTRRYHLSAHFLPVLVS
INS-1E GSIS act = GLuc luminescence reporter in INS-1E cells, primary screen for activators of glucose-dependent secretion of insulin; actives 0.61% (n = 370,000); AID 743287; activation, % at 16.6 µM; INS-1E GLuc reporter insulin secretion, 2-3 h;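 active = lowest replicate activation of at least 40%, so every replicate reaches that level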;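 also: 0% = median of neutral control wells and 100% = median of IBMX positive control wells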
* hit, by the source's call; x = no result given. Hits are enriched below; roughly 3.3% of the tested compounds scored in any of these assays.

SMILES | ERAP1 HTS inh | CASP6 VEID inh | SIRT5 block | FGF22 binding | INS-1E GSIS act
C[C@H](CO)N1C[C@H](C)[C@@H](CN(C)S(C)(=O)=O)Oc2c(NC(=O)NC3CCCCC3)cccc2C1=O | -2 | -1 | -1 | 0 | 12
NC(=O)NCC#Cc1ccc2c(c1)[C@]1(C(=O)N2)[C@H](c2ccccc2OCCO)N2[C@H](c3ccccc3)[C@H](c3ccccc3)OC(=O)[C@H]2[C@@H]1C(=O)N1CCN(c2ncccn2)CC1 | -2 | 2 | 21* | 0 | x
O=C(O)CSc1cc(NS(=O)(=O)c2cccc([N+](=O)[O-])c2)c2ccccc2c1O | 8 | 68* | 6 | 0 | -19
CCOC(=O)c1nn(-c2ccc(F)cc2)c2nc(Nc3ccccc3)cc(=O)n12 | x | x | x | x | -5
O=C1CN(C(=O)COC(=O)c2cc(S(=O)(=O)N3CCOCC3)ccc2Cl)c2ccccc2N1 | 3 | 5 | -2 | 43* | 9
Cc1noc(C)c1NC(=O)Nc1ccc2c(c1)CC(=O)N([C@@H](C)CO)C[C@H](C)[C@H](CN(C)C(=O)Nc1ccc(C(F)(F)F)cc1)O2 | 1 | 0 | 3 | 0 | -12
Cc1onc(-c2ccc(Cl)cc2Cl)c1-c1csc(N/N=C/c2ccccc2Cl)n1 | -1 | 38* | x | 0 | x
Cn1ccsc1=NC(=O)c1ccc([N+](=O)[O-])o1 | -3 | 49* | -3 | 0 | 10
COC(=O)C1=C(C)NC(C)=C(C(=O)OC)C1C(=O)OCC(=O)N1c2ccccc2CC1C (stereo unspecified) | 48* | 0 | x | 0 | -11
Cc1ccc2c(c1)N(Cc1ccccc1)C(=O)C(C)S2 (stereo unspecified) | -4 | -2 | 2 | 0 | -14
CCC1C(=O)N=C(SCC(=O)Nc2ccc(Br)cn2)NC1=O (stereo unspecified) | 10 | -1 | -1 | -1 | 9
O=C(CN1C(=O)NC2(CCCc3ccccc32)C1=O)NC1CCCCC1 (stereo unspecified) | 2 | 0 | 16* | 0 | -1
CC(C)NC(=O)Nc1ccc2c(c1)C(=O)N([C@@H](C)CO)C[C@H](C)[C@H](CN(C)C(=O)NC1CCCCC1)OCCCC[C@H](C)O2 | 3 | -2 | 0 | 0 | -9
COc1ccccc1-c1ccc2n(c1=O)C[C@@H]1[C@@H](CO)[C@H](C(=O)N(C)C)N(C(=O)c3cccnc3)[C@H]21 | 0 | 1 | -8 | 0 | 2
COc1ccc(N2C(=O)CC(N3CCN(c4ccccc4F)CC3)C2=O)cc1 (stereo unspecified) | -4 | 2 | -4 | 0 | -6
COc1ccc(S(=O)(=O)N(C)C[C@H]2OCCCC[C@@H](C)Oc3ccc(NC(=O)Nc4cccc5ccccc45)cc3C(=O)N([C@@H](C)CO)C[C@H]2C)cc1 | -5 | 1 | -14 | 1.5* | 8
CCOC(=O)/C=c1\sc2n(c1=O)CCN=2 | x | x | x | x | 48*
O=C(C[C@@H]1C=C[C@H](NC(=O)c2ccc(F)cc2)[C@H](CO)O1)NCc1ccncn1 | 1 | 0 | -1 | 0 | 4
C[C@@H]1CN([C@H](C)CO)S(=O)(=O)c2ccc(C#CC3CCCC3)cc2O[C@H]1CN(C)C | -9 | 2 | 101* | 0 | 9
COc1ccc(Sc2nc(-c3ccccc3)ncc2C(=O)O)cc1 | 1 | 3 | -1 | 43 | 8
Cc1ccc(CN2C(=O)N/C(=C\c3cccn3-c3cccc(C(=O)O)c3)C2=O)cc1 | 11 | 60* | 10 | 0 | 3
O=C(Nc1cccc(Br)c1)C1CCCC1 | -2 | -2 | 2 | 0 | -3
CO[C@@H]1CN(C)C(=O)c2cc(NS(=O)(=O)c3ccccc3)ccc2OC[C@@H](C)N(Cc2cccnc2)C[C@@H]1C | 1 | 0 | -4 | 0 | x
C[C@@H]1CN([C@@H](C)CO)C(=O)Cc2cc(NC(=O)CCC(F)(F)F)ccc2O[C@H]1CN(C)Cc1ccc(Oc2ccccc2)cc1 | x | x | 22* | 0 | -20
C[C@@H]1CN([C@H](C)CO)C(=O)c2cc(NC(=O)Nc3ccc(F)cc3)ccc2O[C@H]1CN(C)Cc1ccc2c(c1)OCO2 | 0 | -2 | 0 | 0 | -21
SMILES | ERAP1 HTS inh | CASP6 VEID inh | SIRT5 block | FGF22 binding | INS-1E GSIS act
O=C(OC1CCOC1=O)c1ccc(Cl)c(S(=O)(=O)N2CCOCC2)c1 (stereo unspecified) | 1 | 40* | -9 | 0 | -5
C[C@@H]1CN([C@@H](C)CO)C(=O)c2ccccc2-c2ccccc2CO[C@H]1CN(C)S(=O)(=O)c1cccs1 | -2 | -1 | 0 | 0 | 6
COC(=O)c1sc2cc([N+](=O)[O-])cc(SCC(C)C)c2c1N | 0 | -1 | 2 | 44* | 8
COC(=O)C1(Cc2cc(-c3cccc(Br)c3)no2)CCN(C(=O)OC(C)(C)C)CC1 | 0 | 2 | -4 | 0 | x
O=C(Nc1ccccc1)Nc1nc(-c2ccc(Cl)cc2)cs1 | -3 | -4 | -2 | 0 | x
CCOc1ccc(C(=O)OCC(=O)Nc2cc(C)on2)cc1OCC | x | x | x | x | 62*
C[C@@H]1CN([C@H](C)CO)S(=O)(=O)c2ccc(C3=CCCC3)cc2O[C@@H]1CN(C)S(=O)(=O)c1ccc(F)cc1 | -1 | -1 | 0 | 0 | 6
CN(C)C(=O)c1cc(C(=O)c2ccc(C(F)(F)F)cc2F)c[nH]1 | -1 | -4 | 34* | 0 | 7
O=C(C[C@@H]1CC[C@@H]2[C@H](COC[C@H](O)CN2C(=O)Nc2ccc(Cl)cc2)O1)NCc1ccncn1 | -3 | 1 | 1 | 0 | -5
O=C1Nc2c(Cl)cccc2C1=O | -4 | 37* | x | 0 | x
COCC(=O)N(C)C[C@@H]1Oc2cc(-c3ccccc3F)ccc2S(=O)(=O)N([C@H](C)CO)C[C@H]1C | 2 | -3 | -1 | 0 | 18
O=C(C1CCC1)N1C[C@@H]2[C@H](c3ccccc31)[C@H](CO)N2S(=O)(=O)c1ccccc1 | x | x | -3 | 0 | 3
CC(C)NC(=O)N(C)C[C@H]1Oc2ncc(C#Cc3ccccc3F)cc2C(=O)N([C@@H](C)CO)C[C@H]1C | -4 | -1 | 8 | 0 | -4
COc1cccc(NC(=O)C[C@@H]2CC[C@@H]3[C@H](COc4ccc(NC(=O)C5CCC5)cc4C(=O)N3C)O2)c1 | 1 | 0 | -5 | x | -18
Cc1ccc(S(=O)(=O)N2CCCc3ccccc32)cc1 | 1 | 0 | -2 | 0 | x
O=S(=O)(c1ccc(F)cc1)N1CCCCN2[C@H](C1)[C@@H](c1ccc(-c3ccccc3F)cc1)[C@@H]2CO | 0 | -2 | 14 | 0 | x
COc1ccc(CN2CC3(CCN(C(=O)Cc4ccncc4)CC3)c3c([nH]c4cc(OC)ccc34)[C@@H]2CO)cc1 | -2 | -4 | x | 0 | -13
CC(C)c1cn(CC[C@@H]2CC[C@H](NC(=O)c3cccc(F)c3)[C@H](CO)O2)nn1 | 0 | 0 | 0 | 0 | 5
C[C@@H]1CCCCO[C@H](CN(C)CC2CCCCC2)[C@H](C)CN([C@H](C)CO)C(=O)c2cc(NC(=O)Nc3cccc4ccccc34)ccc2O1 | -3 | 2 | 1 | 1.3* | -19
CCOc1ccc(-c2noc(CCCC(=O)NC3CCCC3)n2)cc1OC | -3 | -1 | 19* | 0 | 0
Cc1ccc(S(=O)(=O)N(C)C[C@@H]2Oc3ccc(NC(=O)Nc4ccc(C(F)(F)F)cc4)cc3C(=O)N([C@@H](C)CO)C[C@@H]2C)cc1 | -1 | 1 | 4 | 2.8* | 2
CO[C@H]1CN(C)C(=O)c2cc(NS(=O)(=O)Cc3ccccc3)ccc2OC[C@H](C)NC[C@@H]1C | 3 | -21 | 3 | 0 | 13
C=Cc1c(C)c2cc3[nH]c(cc4nc(cc5nc(cc1[nH]2)C(C)=C5CCC(=O)O)C(CCC(=O)O)=C4C)c(C)c3C=C | x | 57* | x | 0 | -2
